This is an account of results in PubChem BioAssay AID2101 (National Center for Advancing Translational Sciences (NCATS), 2009).

SMILES strings stand for the structures. Screen size: about 330,000 compounds; about 300 (0.091%) were called active. Where a call stands in place of a potency, no number is given. Roughly 4% stayed inconclusive and do not appear here. The sample as a whole holds a higher share of actives than the screen did. Unmarked numbers belong to inactive results. Calls follow the shape of the dose curve; as a rule, active = well fitted inhibition curve with a large enough effect; inconclusive = small, poorly fitted or top-dose-only effect, or effect the other way, or another doubt; inactive = no such curve, though single readings can be large or run the other way.
Potency is read from the fitted curve at half-maximal effect.

This experiment concerns the target Lysosomal acid glucosylceramidase (Homo sapiens) (UniProt P04062). Briefly: qHTS Assay for Inhibitors and Activators of N370S glucocerebrosidase as a Potential Chaperone Treatment of Gaucher Disease. Conditions: N370S GC spleen homogenate, 4MU-glucoside fluorescence; series mostly up to 59.4 µM. From the text:
NIH Chemical Genomics Center [NCGC]
NIH Molecular Libraries Probe Production Centers Network [MLPCN]
Assay Submitter (PI): Wei Zheng
Glucocerebrosidase (GC) catalyzes the hydrolysis of beta-glucocerebroside to glucose and ceramide in lysosomes. Mutations in the glucocerebrosidase gene result in Gaucher disease, an autosomal recessive lysosomal storage disorder. Many of the mutations encountered in patients with Gaucher disease are missense alterations that may cause misfolding, decreased stability and/or mistrafficking of this lysosomal protein. […] These inhibitors include iminosugar analogs and three non-iminosugar inhibitors identified from a previous HTS of 62,000 compounds with the wild type recombinant enzyme. However, the enhancement of enzyme activity by the chaperone action of an enzyme inhibitor must be balanced against the direct inhibition of the enzyme. An enzyme activator could also function as a chaperone by binding to the enzyme and helping to correct its misfolding and mistrafficking. While activators for GC have not yet been identified, they may have better therapeutic potential than inhibitors. Therefore the discovery and development of chemical activators may provide a new strategy for the chaperone therapy.
We have optimized a new assay using N370S mutant GC derived from the spleen of a Gaucher patient. […] In addition, the MLPCN compound library has expanded, which increases the chance of finding new and better probes.
NCGC Assay Protocol Summary:
This is a fluorogenic enzyme assay with 4-methylumbelliferyl-beta-D-glucopyranoside as the substrate and N370S glucocerebrosidase from human spleen homogenate as the enzyme preparation. Upon the hydrolysis of this fluorogenic substrate, the resulting product, […] which can be detected by a standard fluorescence plate reader. Data were normalized to the controls for basal activity (without enzyme) and 100% activity (with enzyme). The AC50 values were determined from concentration-response data modeled with the standard Hill equation.
Assay buffer: 50 mM citric acid (titrated with potassium phosphate to pH 5.0), 100 mM potassium chloride, 10 mM sodium chloride, 1 mM magnesium chloride, 0.01% Tween-20.
1536-well assay protocol:
(1) Add 2 ul/well of spleen homogenate (27 ug final)
(2) Add 23 nL compounds in DMSO solution. The final titration was 0.5 nM to 58 uM.
(3) Add 2 ul of substrate (1 mM final)
(4) Incubate at 37C for 40 min.
(5) Add 2 ul stop solution (1M NaOH and 1M Glycine mixture, pH 10)
(6) Detect the assay plate in a ViewLux plate reader (PerkinElmer) with Ex=365 nm and Em=440nm.
Keywords: Glucocerebrosidase, beta-glucosidase, Gaucher Disease, pharmacological chaperone, chaperone therapy, high throughput screening, glucocerebrosidase inhibitor, MLSMR, MLSCN, NIH Roadmap, qHTS and NCGC
Turning to `COc1ccc(CNC(=O)COC(=O)c2c(C)nn(-c3ccccc3)c2C)cc1OC`, the activity change, negative = inhibition result is “inactive”. For the molecule `BrC1C(Br)C(Br)C(Br)C(Br)C1Br` (stereo not drawn), the activity change, negative = inhibition result was “inactive”. Turning to `CC(C)C(NC(=O)c1c(F)cccc1F)C(=O)NCc1ccncc1` (stereo not drawn), the activity change, negative = inhibition result was “inactive”. For `O=C(CN1CCN(C2CCS(=O)(=O)C2)CC1)N1N=C(c2ccc(Cl)cc2)CC1c1ccco1` (stereo not drawn), the activity change, negative = inhibition result was “inactive”. `CN(CC(=O)Nc1cccc(F)c1)C(=O)CC1CCCC1`: the activity change, negative = inhibition result is “inactive”. Still for that read-out and setting: the same measure for `Cc1ccc(/C(=C/CN2CCCC2)c2ccccn2)cc1`: “inactive”. As for `O=C(C1CC(=O)N(C2CCCC2)C1)N1CCN(c2cccc(C(F)(F)F)c2)CC1` (stereo not drawn), the activity change, negative = inhibition entry is “inactive”. On to `COc1cccc([C@@H]2Oc3ccc(Br)cc3C(=O)[C@H]2OC(=O)NCc2ccc3c(c2)OCO3)c1`, for which the activity change, negative = inhibition entry is “inactive”. As for `CC(O)[C@@H](N)C(=O)O` (stereo partly drawn), the activity change, negative = inhibition entry was “inactive”. With `COc1cccc([C@H]2Oc3ccc(OC)cc3/C(=N\OCC[C@@H]3C=C[C@H](OC(C)=O)[C@H](COC(C)=O)O3)[C@@H]2O)c1`, the activity change, negative = inhibition was 10.4% [at 12.8 µM]. As to `CN1CCN(c2ncc3nc(-c4ccc(Cl)cc4)c(=O)n(-c4ccccc4)c3n2)CC1`, the activity change, negative = inhibition result was “inactive”. Regarding `CO[C@@]12[C@@H](COC(N)=O)C3=C(C(=O)C(C)=C(N)C3=O)N1C[C@@H]1N[C@@H]12`, the activity change, negative = inhibition result was “inactive”. With `COc1ccc2[nH]cc(CCNc3ncnc4ccc(-c5ccc(C(=O)N(C)C)cc5)cc34)c2c1`, the activity change, negative = inhibition result is “inactive”. Same read-out and setting: the same measure for `CC1(C)OC(C(O)(c2ccccc2)c2ccccc2)C(C(O)(c2ccccc2)c2ccccc2)O1` (stereo not drawn): -1.37% [at 12.8 µM]; for `COC(=O)C(C(=O)OC)[C@@H]1CCCC(=O)C1`: 8.05% [at 12.8 µM]; for `CCOc1[nH]n(-c2ccc(Cl)cc2)c(=O)c1C=Nc1ccc(O)cc1`: “inactive”. Turning to `O=c1c(O)c(-c2ccc(O)cc2)oc2ccccc12`, the activity change, negative = inhibition result was “inactive”. The same measure, in the same setting: the same measure for `COc1ccc(CCNC(=O)COC(=O)Cc2cccc(F)c2)cc1`: “inactive”; for `CCOC(=O)[C@]1(C(/C=C/c2ccco2)NC(=O)OC)CCCC1=O` (stereo partly drawn): 2.17% [at 12.8 µM]; for `Cc1cccc(CNc2ccnc(-c3cccnc3)n2)c1`: “inactive”. With `CC(C)[C@@H](CC(=O)N[C@@H]1CCNC[C@H]1C(=O)N[C@H](CC(=O)N[C@@H](CCC(=O)O)CC(=O)O)Cc1ccccc1)NC(=O)C[C@H](CO)NC(=O)[C@@H]1CNCC[C@H]1N`, the activity change, negative = inhibition entry is “inactive”. Turning to `Cc1ccccc1Nc1nc(N)nc(COC(=O)CCC(=O)c2ccc(F)cc2)n1`, the activity change, negative = inhibition entry is “inactive”. In the case of `CCOC(OCC)OCC`, the activity change, negative = inhibition entry is “inactive”. Consider `CC(=O)c1ccc(OCCCC(=O)Nc2ccc(C)c(S(=O)(=O)N3CCOCC3)c2)cc1`, for which the activity change, negative = inhibition entry was “inactive”. Consider `Cc1ccc(-c2cccc([C@H]3[C@@H]4C=CC[C@@H](C)[C@@H]4C(=O)N3Cc3ccccc3)c2)cc1`, for which the activity change, negative = inhibition entry was “inactive”. As to `Cc1ccc(C(CC(=O)O)NC(=O)c2ccc(S(=O)(=O)N3CCCC3)cc2)cc1` (stereo not drawn), the activity change, negative = inhibition result is “inactive”. On to `Cc1cc(N)n2nc(-c3ccc(C(C)(C)C)cc3)cc2n1`, for which the Potency was 10 µM (active). Regarding `CCN(CC)CCCCn1c(-c2ccccc2)nc2c(N3CCOCC3)nc(C)nc21`, the activity change, negative = inhibition result was “inactive”. With `C[C@]12CC[C@@H]3C(=CCc4cc(O)ccc43)[C@@H]1CCC2=O`, the activity change, negative = inhibition result was “inactive”. Regarding `O=S(O)S(=O)(=O)O`, the activity change, negative = inhibition result was “inactive”. `O=[N+]([O-])c1ccc(N=Cc2c(O)ccc3ccccc23)cc1`: the activity change, negative = inhibition entry is “inactive”. As to `COc1cccc(-c2cc(=O)c3cc(NC(=O)c4ccc(C)cc4)ccc3[nH]2)c1`, the activity change, negative = inhibition result is “inactive”. Take `CCCCNc1nc(C)nc2c1nc(-c1ccccc1)n2CCCCN(CC)CC`: the activity change, negative = inhibition entry is “inactive”.

As for `CCn1c(=O)c(=O)n(CC)c2cc(N3CCCCC3)c(NC(=O)c3ccc(Cl)cc3)cc21`, the activity change, negative = inhibition entry was “inactive”. Turning to `c1ccc(Oc2ccccc2)cc1`, the activity change, negative = inhibition entry was “inactive”.

Turning to `C[C@H]1CC[C@H](C(=O)O)N[C@@H]1c1ccc(C#Cc2ccccc2)cc1`, the activity change, negative = inhibition was 5.48% [at 12.8 µM].

In the case of `CCCCn1c(N)c(N(CCC(C)C)C(=O)COC(=O)c2ccc(CC)cc2)c(=O)[nH]c1=O`, the activity change, negative = inhibition result was “inactive”. With `CCCN(c1ccc(C(C)C)cc1)S(=O)(=O)c1c(C)[nH]c(=O)[nH]c1=O`, the activity change, negative = inhibition entry is “inactive”. With `Cn1c2cc(B(O)O)sc2c2cnn(Cc3ccccc3F)c(=O)c21`, the activity change, negative = inhibition result was “inactive”. As for `C=CCOC(=O)C(C(C)=O)C(NC(=O)OC)c1ccccc1` (stereo not drawn), the activity change, negative = inhibition is -15.4% [at 12.8 µM].

For `O=C(CN1CCCSc2ccccc21)N1CCN(S(=O)(=O)c2ccccc2)CC1`, the activity change, negative = inhibition entry is “inactive”. In the case of `COc1cccc(N(CC(=O)NC2CCCCCC2)S(=O)(=O)c2ccccc2)c1`, the activity change, negative = inhibition result is “inactive”. In the case of `COc1ccc(-c2nc3c(c4c2C[C@H](c2ccccc2)OC4)CN(S(=O)(=O)c2c(C)noc2C)CC3)c(C)c1`, the activity change, negative = inhibition is -9.78% [at 12.8 µM].
